PubChem BioAssay
Calls of active or inactive are those of the source.

Legend:
[1] = binders of probe aFSTL3 on microarray, primary screen, stem cell growth factor project, biochemical, small-molecule microarray, fluorescence 635/667 (AID 1064); settings: higher = more signal;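 further: measures binding of the biotinylated anti-FSTL3 antibody to printed compounds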
[2] = binders from COS7 lysate, DM2A8 probe, primary screen, torsin A project, cell lysate, small-molecule microarray, fluorescence 635/667 (AID 1065); settings: higher = more signal, COS7 lysate expressing mutant human TOR1A
[3] = binders of probe aFGF2 on microarray, primary screen, stem cell growth factor project, biochemical, small-molecule microarray, fluorescence 635/667 (AID 1067); settings: higher = more signal;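 further: measures binding of biotinylated aFGF2 protein to printed compounds on slides; z-score merges feature fluorescence and signal-to-noise across triplicate slides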
[4] = binders of probe aFGF10 on microarray, primary screen, stem cell growth factor project, biochemical, small-molecule microarray, fluorescence 635/667 (AID 1071); settings: higher = more signal;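 further: score merges 667 nm spot intensity and signal to noise from triplicate slides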
[5] = molecular target: Neurogenic locus notch homolog protein 2 (Homo sapiens) (UniProt Q04721); experiment: Notch2 binders on small-molecule microarrays, primary screen, biochemical, small-molecule microarray, 635 nm fluorescence, stem cell growth factors (AID 1073); settings: Notch2 binding, higher = more signal
[6] = molecular target: Pro-neuregulin-1, membrane-bound isoform (Homo sapiens) (UniProt Q02297); experiment: NRG1 binders on small-molecule microarrays, primary screen, psychiatric disease protein project, biochemical, small-molecule microarray, fluorescence 635/667 (AID 1075); settings: NRG1 binding, 635 nm fluorescence, higher = more signal;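 further: score combines 667 nm spot fluorescence with signal to noise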
[7] = system: Neuregulin-1 EGF-like domain; experiment: binders of neuregulin-1 EGF-like domain, primary screen, biochemical, small-molecule microarray, 635 nm fluorescence (AID 1081); settings: small-molecule microarray binding, higher = more signal;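 further: binding of the protein to compounds printed on small-molecule microarray slides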
[8] = FRG1 promoter luciferase signal modulators, primary screen, FRG1 inhibition for FSHD, cell-based, C2C12 myotubes, firefly/Renilla luciferase, luminescence (AID 1084); settings: higher = more signal, called active from +8 up or from −8 down
[9] = binders of probe aFST on microarray, primary screen, stem cell growth factor project, biochemical, small-molecule microarray, fluorescence 635/667 (AID 1086); settings: higher = more signal;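 further: score merges 667 nm fluorescence with signal-to-noise of each printed compound spot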
[10] = binders of probe aHhip on microarray, primary screen, stem cell growth factor project, biochemical, small-molecule microarray, fluorescence 635/667 (AID 1087); settings: higher = more signal;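 further: score merges spot fluorescence at 667nm with spot signal to noise ratio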
[11] = system: PRMT1 (protein arginine N-methyltransferase 1); experiment: PRMT1 binders on small-molecule microarrays, primary screen, biochemical, small-molecule microarray, 635 nm fluorescence (AID 1088); settings: small-molecule microarray binding, higher = more signal;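 further: binding of Prmt1 protein to compounds spotted on small-molecule microarray slides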
[12] = yeast growth modulation, basal conditions, primary screen, YJM789 clinical isolate, OD600, 24 h (AID 1089);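 further: growth of clinical yeast isolate S. cerevisiae YJM 789 seeded 1000 cells per well; test concentration not given here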; settings: S. cerevisiae YJM789 growth, higher = more signal, called active from +8 up or from −8 down
[13] = fission yeast growth modulation, primary screen, strain 972, OD600, 24 h, no modulator (AID 1090);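 further: basal condition with compound alone and no growth modifier present; test concentration not given here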; settings: S. pombe 972 growth, higher = more signal, called active from +8 up or from −8 down
[14] = S. cerevisiae growth modulation with rapamycin, primary screen, strain BY4716, OD600, 96 h (AID 1091); settings: higher = more signal, called active from +8 up or from −8 down; further: test concentration not given here
[15] = molecular target: Torsin-1A-interacting protein 2 (Homo sapiens) (UniProt Q8NFQ8); experiment: LULL1 binders on small-molecule microarray, primary screen, cell lysate, human LULL1 lysate, 635/667 nm fluorescence (AID 1092); settings: hLULL1 lysate binding, 635 nm fluorescence, higher = more signal;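 further: probe is lysate of COS7 cells overexpressing human LULL1; score merges per-feature 667 nm fluorescence with signal-to-noise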
[16] = E. coli growth modulation, two-sided OD650, primary screen, E. coli filamentation project, strain DRC41, 24 h (AID 1093); settings: OD650, 24 h, higher = more signal, called active from +8 up or from −8 down;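 further: MC1000 strain lacking acrAB efflux and sulA so SOS filamentation is blocked; test concentration not given here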
[17] = small-molecule microarray binders of probe aLefty2, primary screen, biochemical, biotinylated probe, 635/667 nm fluorescence (AID 1094); settings: higher = more signal;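 further: score merges spot fluorescence near 667 nm with spot signal-to-noise ratio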
[18] = system: Noggin (protein binding on small-molecule microarray); experiment: Noggin binders on small-molecule microarray, primary screen, biochemical, 635/667 nm fluorescence (AID 1095); settings: 635 nm fluorescence, higher = more signal;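 further: score merges 667 nm feature fluorescence with signal to noise over triplicate slides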
[19] = molecular target: Neurogenic locus notch homolog protein 3 (Homo sapiens) (UniProt Q9UM47); experiment: NOTCH3 binders on small-molecule microarray, primary screen, biochemical, 635/667 nm fluorescence (AID 1096); settings: NOTCH3 binding, 635 nm fluorescence, higher = more signal
[20] = small-molecule microarray binders of probe aEGFR, primary screen, biochemical, biotinylated probe, 635/667 nm fluorescence (AID 1097); settings: higher = more signal;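 further: probe is a biotinylated anti-EGFR antibody binding compounds printed on slides; score combines fluorescence near 667 nm and signal to noise of each spot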

Pro-neuregulin-1, membrane-bound isoform (Homo sapiens), sequence (Q02297 whole entry, looked up, the tested form may be a part, canonical isoform): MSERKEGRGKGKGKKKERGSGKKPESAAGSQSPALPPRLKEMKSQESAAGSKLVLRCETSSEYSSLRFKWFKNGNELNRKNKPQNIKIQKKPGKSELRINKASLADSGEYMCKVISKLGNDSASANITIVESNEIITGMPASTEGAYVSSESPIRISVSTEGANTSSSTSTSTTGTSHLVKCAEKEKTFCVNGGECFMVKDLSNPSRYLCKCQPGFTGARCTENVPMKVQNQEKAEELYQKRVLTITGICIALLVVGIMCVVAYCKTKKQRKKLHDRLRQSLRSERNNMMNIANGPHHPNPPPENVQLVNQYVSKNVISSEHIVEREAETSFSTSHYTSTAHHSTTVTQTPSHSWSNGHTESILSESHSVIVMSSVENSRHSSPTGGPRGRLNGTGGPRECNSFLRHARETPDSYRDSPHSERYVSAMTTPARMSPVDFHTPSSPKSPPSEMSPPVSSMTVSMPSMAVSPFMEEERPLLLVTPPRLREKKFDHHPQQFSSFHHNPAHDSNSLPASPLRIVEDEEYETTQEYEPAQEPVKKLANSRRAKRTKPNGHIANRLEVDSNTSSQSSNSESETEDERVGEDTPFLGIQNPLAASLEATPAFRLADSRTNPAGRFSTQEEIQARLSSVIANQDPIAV
Torsin-1A-interacting protein 2 (Homo sapiens), sequence (Q8NFQ8 whole entry, looked up): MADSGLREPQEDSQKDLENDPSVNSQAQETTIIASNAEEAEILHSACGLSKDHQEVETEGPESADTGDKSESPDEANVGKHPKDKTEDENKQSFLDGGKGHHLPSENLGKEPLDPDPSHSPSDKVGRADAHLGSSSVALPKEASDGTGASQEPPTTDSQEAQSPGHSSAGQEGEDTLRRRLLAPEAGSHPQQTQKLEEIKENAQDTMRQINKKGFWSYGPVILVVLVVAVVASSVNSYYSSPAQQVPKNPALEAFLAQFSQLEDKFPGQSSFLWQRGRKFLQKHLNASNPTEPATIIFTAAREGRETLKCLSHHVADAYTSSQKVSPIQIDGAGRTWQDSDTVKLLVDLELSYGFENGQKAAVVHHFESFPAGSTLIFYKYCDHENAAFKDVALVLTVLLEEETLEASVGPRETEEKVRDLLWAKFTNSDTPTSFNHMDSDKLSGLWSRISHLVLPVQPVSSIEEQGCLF
Neurogenic locus notch homolog protein 2 (Homo sapiens), sequence (Q04721 whole entry, looked up, canonical isoform): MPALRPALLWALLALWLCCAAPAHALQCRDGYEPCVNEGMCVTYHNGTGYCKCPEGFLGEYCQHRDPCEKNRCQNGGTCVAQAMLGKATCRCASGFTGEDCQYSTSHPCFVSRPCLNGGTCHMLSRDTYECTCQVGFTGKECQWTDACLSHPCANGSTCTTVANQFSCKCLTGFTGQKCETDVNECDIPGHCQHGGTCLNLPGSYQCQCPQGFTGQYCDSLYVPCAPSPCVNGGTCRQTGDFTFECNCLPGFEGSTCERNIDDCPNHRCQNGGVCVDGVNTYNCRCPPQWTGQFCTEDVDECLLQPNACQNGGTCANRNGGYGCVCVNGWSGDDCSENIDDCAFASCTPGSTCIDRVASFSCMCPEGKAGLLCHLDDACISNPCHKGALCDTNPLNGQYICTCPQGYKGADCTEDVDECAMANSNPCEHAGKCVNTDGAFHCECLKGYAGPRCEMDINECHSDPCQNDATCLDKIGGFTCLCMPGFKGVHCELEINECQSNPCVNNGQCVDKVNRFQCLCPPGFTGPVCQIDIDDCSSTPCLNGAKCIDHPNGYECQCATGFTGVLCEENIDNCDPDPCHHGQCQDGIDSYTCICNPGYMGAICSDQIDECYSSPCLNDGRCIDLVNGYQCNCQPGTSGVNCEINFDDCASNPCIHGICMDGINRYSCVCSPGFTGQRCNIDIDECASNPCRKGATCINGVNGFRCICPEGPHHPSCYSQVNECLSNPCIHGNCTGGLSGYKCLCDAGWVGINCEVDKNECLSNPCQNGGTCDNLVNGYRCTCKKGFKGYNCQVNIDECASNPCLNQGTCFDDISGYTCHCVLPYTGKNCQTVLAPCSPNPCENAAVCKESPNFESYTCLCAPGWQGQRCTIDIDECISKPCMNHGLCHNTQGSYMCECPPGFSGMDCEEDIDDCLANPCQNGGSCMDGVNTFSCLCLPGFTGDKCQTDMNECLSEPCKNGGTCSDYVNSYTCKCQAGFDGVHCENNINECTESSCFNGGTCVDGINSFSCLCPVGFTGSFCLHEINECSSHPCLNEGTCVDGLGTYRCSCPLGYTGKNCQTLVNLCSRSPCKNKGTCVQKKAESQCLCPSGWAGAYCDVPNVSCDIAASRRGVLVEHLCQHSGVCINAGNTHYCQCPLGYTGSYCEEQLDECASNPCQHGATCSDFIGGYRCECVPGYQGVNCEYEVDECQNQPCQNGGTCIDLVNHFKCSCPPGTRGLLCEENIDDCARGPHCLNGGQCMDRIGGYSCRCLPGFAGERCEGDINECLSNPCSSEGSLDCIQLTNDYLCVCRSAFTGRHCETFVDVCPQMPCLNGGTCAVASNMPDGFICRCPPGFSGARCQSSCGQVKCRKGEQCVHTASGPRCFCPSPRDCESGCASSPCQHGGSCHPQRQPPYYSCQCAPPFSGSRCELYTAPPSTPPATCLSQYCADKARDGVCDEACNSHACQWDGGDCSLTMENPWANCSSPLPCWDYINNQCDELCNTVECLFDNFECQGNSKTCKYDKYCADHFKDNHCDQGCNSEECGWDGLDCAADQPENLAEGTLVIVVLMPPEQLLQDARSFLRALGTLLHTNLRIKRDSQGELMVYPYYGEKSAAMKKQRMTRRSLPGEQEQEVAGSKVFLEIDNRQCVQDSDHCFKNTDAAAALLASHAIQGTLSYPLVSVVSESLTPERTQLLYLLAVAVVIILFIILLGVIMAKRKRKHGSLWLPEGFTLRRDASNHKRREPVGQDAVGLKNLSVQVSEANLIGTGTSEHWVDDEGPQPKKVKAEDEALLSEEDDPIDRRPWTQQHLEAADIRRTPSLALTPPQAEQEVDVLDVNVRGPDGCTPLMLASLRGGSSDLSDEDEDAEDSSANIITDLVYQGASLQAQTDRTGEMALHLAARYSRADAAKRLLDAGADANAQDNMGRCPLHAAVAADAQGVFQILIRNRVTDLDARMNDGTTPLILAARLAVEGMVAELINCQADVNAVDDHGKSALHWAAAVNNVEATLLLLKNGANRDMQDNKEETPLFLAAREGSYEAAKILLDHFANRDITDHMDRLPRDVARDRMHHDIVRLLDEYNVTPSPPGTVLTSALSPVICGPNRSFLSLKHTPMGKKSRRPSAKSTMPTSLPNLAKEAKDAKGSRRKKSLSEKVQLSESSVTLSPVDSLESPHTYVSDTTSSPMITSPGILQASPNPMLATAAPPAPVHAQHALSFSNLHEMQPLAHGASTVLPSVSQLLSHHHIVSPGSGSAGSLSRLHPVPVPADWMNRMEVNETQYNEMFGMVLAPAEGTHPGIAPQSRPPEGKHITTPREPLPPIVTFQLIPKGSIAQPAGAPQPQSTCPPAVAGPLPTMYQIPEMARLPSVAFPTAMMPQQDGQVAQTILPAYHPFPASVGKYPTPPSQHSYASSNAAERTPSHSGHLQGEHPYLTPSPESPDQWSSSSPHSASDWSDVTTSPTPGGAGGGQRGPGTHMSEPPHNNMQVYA

Structure (SMILES)	composite z-score [1]	composite z-score [2]	composite z-score [3]	composite z-score [4]	composite z-score [5]	composite z-score [6]	composite z-score [7]	z-score [8]	composite z-score [9]	composite z-score [10]	composite z-score [11]	z-score [12]	z-score [13]	z-score [14]	composite z-score [15]	z-score [16]	composite z-score [17]	composite z-score [18]	composite z-score [19]	composite z-score [20]
COC(=O)C1=CC(CCCO)=CC(C2CC2)N(Cc2sc3ccccc3c2Cl)C=C1C(=O)OC (stereo not given)	-0.0356	0.43	0.0216	0.889	1.44	1.98	1.08	-1.73 (inactive)	1.1	-0.266	1.54	0.258 (inactive)	-3.05 (inactive)	-1.55 (inactive)	3.36	0.404 (inactive)	0.198	0.346	1.16	0.0746
COCCOC(=O)N1C(=O)[C@@]2(c3cc(C#CCNC(N)=O)ccc31)[C@H](C(=O)N1CCN(c3ncccn3)CC1)[C@H]1C(=O)O[C@H](c3ccccc3)[C@H](c3ccccc3)N1[C@@H]2c1ccccc1OCCO	0.397	0.242	0.0811	0.947	1.12	0.727	1.09	-0.311 (inactive)	1.28	-0.204	1.47	2.12 (inactive)	1.71 (inactive)	4.95 (inactive)	1.79	1.72 (inactive)	0.181	0.808	1.12	-0.0286
C=C(COC)/C(=C/C[C@H](OC(=O)c1ccncc1)c1cccc(OCCO)c1)c1cc(C(=O)OC)ccc1OC	-0.282	0.635	-0.116	0.783	0.0724	0.555	1.27	-0.889 (inactive)	-0.0832	0.0505	1.48	0.447 (inactive)	-1.01 (inactive)	-0.429 (inactive)	1.95	0.973 (inactive)	-0.128	0.604	0.679	-0.139
COC(=O)C(CC#Cc1ccc2c(c1)[C@]1(C(=O)N2)[C@H](C(=O)NC[C@H](O)c2ccccc2)[C@H]2C(=O)O[C@H](c3ccccc3)[C@H](c3ccccc3)N2[C@@H]1c1ccc(OCCO)cc1)C(=O)OC	1.4	1.2	0.225	0.641	1.37	1.41	1.3	1.9 (inactive)	2.31	-0.447	1.54	2.7 (inactive)	1.16 (inactive)	3.93 (inactive)	3.62	-0.207 (inactive)	0.14	1.87	1.05	0.345
NCCCCCNC(=O)[C@H]1C[C@H]2C(=O)NCC(=O)N2[C@H]1c1cccc(OCCO)c1	0.257	0.759	-0.0337	-0.0838	0.709	1.17	1.43	1.11 (inactive)	0.95	0.165	1.31	-0.155 (inactive)	-1.02 (inactive)	-0.189 (inactive)	2.34	0.946 (inactive)	-0.0766	1.33	0.6	0.0311
CCOC(=O)C[C@H]1[C@H](OC(=O)c2ccc(-c3ccccc3)cc2)[C@@H](NC(=O)c2ccc(-c3ccccc3)cc2)c2cc(OCCCO)ccc2N1C(=O)Cc1ccc(OC)cc1	-0.263	-0.0676	-0.0525	0.0168	0.306	0.168	-0.489	0.712 (inactive)	0.425	-0.226	-0.007	-0.907 (inactive)	0.321 (inactive)	0.16 (inactive)	0.856	-0.963 (inactive)	-0.0196	-0.31	-0.166	-0.0505
COC(=O)[C@@]1(Cc2ccc(F)cc2)[C@H]2c3cc(C(=O)N4CCCC4)n(Cc4cccc5ccccc45)c3C[C@H]2CN1C(=O)c1ccccc1	0.242	0.312	0.148	0.62	1.57	2.16	1.35	0.272 (inactive)	0.558	0.762	0.187	0.0247 (inactive)	0.702 (inactive)	0.307 (inactive)	3.85	-1.48 (inactive)	0.698	-0.275	0.941	0.245
COC(=O)[C@@]1(Cc2ccc(OC)cc2)[C@H]2c3cc(C(=O)N4CCCC4)n(Cc4ccccn4)c3C[C@H]2CN1C(=O)c1ccccc1	0.381	0.765	0.396	1.11	1.66	2.1	1.4	2.78 (inactive)	1.01	0.501	0.897	0.627 (inactive)	0.482 (inactive)	1.33 (inactive)	3.86	0.245 (inactive)	0.346	-0.404	0.979	0.155
[N-]=[N+]=NCc1ccccc1C[C@]1(C(=O)O)N=C(c2ccc(OCCCO)cc2)O[C@H]1c1ccccc1CN=[N+]=[N-]	-0.0279	0.169	-0.0474	0.396	0.591	1.53	1.16	-1.66 (inactive)	0.467	-0.239	0.893	-1.17 (inactive)	-3.09 (inactive)	-1.92 (inactive)	3.25	-0.292 (inactive)	0.0987	-0.118	0.759	0.0617
C=CCNC(=O)[C@H]1[C@@H]2C(=O)O[C@@H](c3ccccc3)[C@@H](c3ccccc3)N2[C@@H](c2ccc(O)cc2)[C@]12C(=O)N(C(=O)OCCOC)c1ccc(C#CCCO)cc12	0.174	1.93	-0.154	0.932	0.0576	1.33	1.32	-4.26 (inactive)	-0.0024	-0.0618	1.58	1.16 (inactive)	-0.47 (inactive)	0.804 (inactive)	2.97	1.07 (inactive)	-0.0916	-0.176	-0.15	-0.0163
